The record followed here is a collection of fitness landscapes (doi:10.1126/science.1257360).

B1: PhoQ; a variant is named by its letters at X, in order, P23837 (parent)
chain: MKKLLRLFFPLSLRVRFLLATAAVVLVLSLAYGMVALIGYSVSFDKTTFRLLRGESNLFYTLAKWENNKLHVELPENIDKQSPTMTLIYDENGQLLWAQRDVPWLMKMIQPDWLKSNGFHEIEADVNDTSLLLSGDHSIQQQLQEVREDDDDAEMTHSVAVNVYPATSRMPKLTIVVVDTIPVELKSSYMVWSWFIYVLSANLLLVIPLLWVAAWWSLRPIEALAKEVRELEEHNRELLNPATTRELTSLVRNLNRLLKSERERYDKYRTTLTDLTHSLKTPLXXLQXXLRSLRSEKMSVSDAEPVMLEQISRISQQIGYYLHRASMRGGTLLSRELHPVAPLLDNLTSALNKVYQRKGVNISLDISPEISFVGEQNDFVEVMGNVLDNACKYCLEFVEISARQTDEHLYIVVEDDGPGIPLSKREVIFDRGQRVDTLRPGQGVGLAVAREITEQYEGKIVAGESMLGGARMEVIFGRQHSAPKDE

In all, about 140,000 sequences were measured (“enrichment ratio after two sorts for PhoP signalling”: median about 0, highest 2% from about 11 on). The sample holds the highest values, similar sequences and a random draw of the others, so the mix is not that of the screen. A value given as a limit tells only on which side of the number the result lay.

This assay covers variants of B1. Kind of assay: enrichment ratio after two sorts for PhoP signalling (ratio (wild type AVST 3.29)); higher = more functional. The conditions noted are these: with PhoP (E. coli).
Consider AHCL, for which the enrichment ratio was 9.7. Take VCCY: the enrichment ratio was ≤ 0.25. Regarding ACCI, the enrichment ratio came out at 26.9. Turning to ACCK, the enrichment ratio is 12.8. For the variant ACFH, the enrichment ratio is ≤ 0.25.

Regarding ACCS, the enrichment ratio was found to be 2.23. With ACCC, the enrichment ratio worked out at 34.1. For ACCY, the enrichment ratio amounted to 19.6. Regarding ACCA, the enrichment ratio is 7.21. With KCCC, the enrichment ratio is ≤ 0.25.

For the variant KCCY, the enrichment ratio is ≤ 0.25. In the case of YDTQ, the enrichment ratio was ≤ 0.25. With GRPL, the enrichment ratio was ≤ 0.25. In the case of KEDR, the enrichment ratio was ≤ 0.25. For FEMC, the enrichment ratio was found to be 10.8. As to IQYT, the enrichment ratio was ≤ 0.25.

With DHLG, the enrichment ratio is ≤ 0.25. In the case of NLYQ, the enrichment ratio is ≤ 0.25. As to MPYA, the enrichment ratio was ≤ 0.25.

Regarding ACCE, the enrichment ratio is ≤ 0.25. Next, ACCV: 8.87. For the variant ACNK, the enrichment ratio is ≤ 0.25. In the case of ACCM, the enrichment ratio turned out to be 14.9.

Regarding ACCG, the enrichment ratio was determined as 25.4. Next, PCQA: ≤ 0.25; HATN: ≤ 0.25; NYIP: ≤ 0.25.

As to TACI, the enrichment ratio was 22.6. Consider NACF, for which the enrichment ratio is ≤ 0.25. As to NACL, the enrichment ratio was determined as 4.16.

Turning to TACL, the enrichment ratio stood at 11.4. For the variant TAAI, the enrichment ratio was 7.96. With KACL, the enrichment ratio is ≤ 0.25.

On to KACF, for which the enrichment ratio was ≤ 0.25. Take TACA: the enrichment ratio was determined as 8.47. For the variant TACS, the enrichment ratio was determined as 14.1.

In the case of TACE, the enrichment ratio was ≤ 0.25. TAMD: the enrichment ratio stood at 6.3.

Turning to TACF, the enrichment ratio worked out at 18.8. Next, WKNR: ≤ 0.25. With VKRR, the enrichment ratio was ≤ 0.25.

With DLFL, the enrichment ratio was ≤ 0.25. Regarding DTVY, the enrichment ratio is ≤ 0.25. Turning to GNTN, the enrichment ratio was ≤ 0.25. With FYCC, the enrichment ratio was ≤ 0.25.

In the case of AHHD, the enrichment ratio is ≤ 0.25. As to RGHL, the enrichment ratio came out at 0.34.

VRKH: the enrichment ratio is ≤ 0.25.

On to YACQ, for which the enrichment ratio is ≤ 0.25. For NACR, the enrichment ratio is ≤ 0.25. On to KACC, for which the enrichment ratio was ≤ 0.25. As to TACQ, the enrichment ratio was determined as 15. On to TACC, for which the enrichment ratio worked out at 13.6. Next, TAQP: ≤ 0.25.

As for TAKR, the enrichment ratio is ≤ 0.25. TADH: the enrichment ratio was 4.03. On to TACR, for which the enrichment ratio came out at 14.8. Turning to WVLV, the enrichment ratio was ≤ 0.25. Next, EKCV: ≤ 0.25. For QQYK, the enrichment ratio was ≤ 0.25. For RYKI, the enrichment ratio is ≤ 0.25.

In the case of WKHA, the enrichment ratio is ≤ 0.25. Regarding HFSC, the enrichment ratio was ≤ 0.25. In the case of VSFV, the enrichment ratio is 0.649. On to WDSR, for which the enrichment ratio is ≤ 0.25. Next, TKCD: 21.6; TQCD: 29.3.

With AICD, the enrichment ratio is 5.13.

For AKCD, the enrichment ratio came out at 0.285. Take SLCD: the enrichment ratio is 17.9.

Consider WLCD, for which the enrichment ratio was ≤ 0.25.

Regarding NQCD, the enrichment ratio was ≤ 0.25. Take IQCD: the enrichment ratio was ≤ 0.25.

As to PLCD, the enrichment ratio is ≤ 0.25. For the variant KKCD, the enrichment ratio is ≤ 0.25. Consider ANCD, for which the enrichment ratio is 0.285.

AQCD: the enrichment ratio came to 42.7. For FDEE, the enrichment ratio is ≤ 0.25. As for LLLK, the enrichment ratio is ≤ 0.25. In the case of IWDM, the enrichment ratio was ≤ 0.25.

Consider WDSH, for which the enrichment ratio is ≤ 0.25. Regarding HNFP, the enrichment ratio was ≤ 0.25. As for PDHT, the enrichment ratio was ≤ 0.25.

As to MHPL, the enrichment ratio is ≤ 0.25.

With KHNC, the enrichment ratio is ≤ 0.25. AWVP: the enrichment ratio is ≤ 0.25. On to NDNL, for which the enrichment ratio was ≤ 0.25. Next, SQCD: 11.4; SNCD: 16.4; KCCD: ≤ 0.25. For FQCD, the enrichment ratio is ≤ 0.25. VCCD: the enrichment ratio is ≤ 0.25.

For the variant SPCD, the enrichment ratio was ≤ 0.25. Turning to KYCD, the enrichment ratio is ≤ 0.25. Next, STCD: 6.22; SCCD: 16.2. In the case of GQTA, the enrichment ratio is ≤ 0.25.

QQPV: the enrichment ratio is ≤ 0.25.

For TPAE, the enrichment ratio was ≤ 0.25. Consider VMCM, for which the enrichment ratio was ≤ 0.25.

For the variant QQDM, the enrichment ratio is ≤ 0.25. Turning to SEES, the enrichment ratio was 6.49.

With LFRE, the enrichment ratio is ≤ 0.25. As for EYQC, the enrichment ratio is ≤ 0.25. Regarding GVCF, the enrichment ratio came to 25. In the case of NVCF, the enrichment ratio was ≤ 0.25. For the variant MVCF, the enrichment ratio came to 5.97.

GNCF: the enrichment ratio was found to be 6.9. With PVCF, the enrichment ratio is ≤ 0.25. Next, FVCF: 12; KKRY: ≤ 0.25; LMRK: ≤ 0.25. Consider KFQK, for which the enrichment ratio is ≤ 0.25. KDWW: the enrichment ratio is ≤ 0.25. Next, TEGR: ≤ 0.25; HRMR: ≤ 0.25; TEMV: 20.2. TEMW: the enrichment ratio was ≤ 0.25. TEMR: the enrichment ratio was determined as 12.2. Next, TEMD: 1.58. Turning to TEMS, the enrichment ratio came out at 11.4. For the variant NEIG, the enrichment ratio was ≤ 0.25. Take TEYV: the enrichment ratio is 4.31. With TEEV, the enrichment ratio was ≤ 0.25.

MEIG: the enrichment ratio stood at 8.35. Next, TEIG: 18.6. Next, VAVY: ≤ 0.25.

On to IKRV, for which the enrichment ratio is ≤ 0.25.

Regarding WDMR, the enrichment ratio was ≤ 0.25. With RSTE, the enrichment ratio was ≤ 0.25.

For the variant RVPP, the enrichment ratio was ≤ 0.25. Consider KQPC, for which the enrichment ratio is ≤ 0.25. Turning to EFMI, the enrichment ratio is ≤ 0.25. In the case of QNHE, the enrichment ratio is ≤ 0.25. With HRLN, the enrichment ratio is ≤ 0.25. Consider REIC, for which the enrichment ratio is ≤ 0.25. For the variant VPQL, the enrichment ratio was ≤ 0.25. Turning to TEMG, the enrichment ratio stood at 19.1. Next, KSWV: ≤ 0.25. Consider NRMK, for which the enrichment ratio was ≤ 0.25. For the variant HPWV, the enrichment ratio is ≤ 0.25.

For TEHV, the enrichment ratio turned out to be 10.3. Next, TEMK: 32.5. Next, TEWV: 18.4; TEGG: 5.71. Regarding TEGV, the enrichment ratio amounted to 12.6.

Regarding KRMK, the enrichment ratio is ≤ 0.25. TGGV: the enrichment ratio was found to be 4.98.

Turning to TEVG, the enrichment ratio was determined as 10.9.

Regarding GQIN, the enrichment ratio was ≤ 0.25. Next, NEIF: ≤ 0.25; PWWM: ≤ 0.25. Consider LMKL, for which the enrichment ratio is ≤ 0.25. Next, AMSP: ≤ 0.25; MEAG: ≤ 0.25; TEMI: 51.6. For the variant LRMY, the enrichment ratio is ≤ 0.25.

Consider TEMF, for which the enrichment ratio stood at 5.53. For TRMY, the enrichment ratio was determined as 0.856. Regarding TEAG, the enrichment ratio worked out at 19.7. With TEMT, the enrichment ratio is 7.24. Turning to NEAG, the enrichment ratio was 2.93. SRMA: the enrichment ratio was ≤ 0.25. For the variant TEMY, the enrichment ratio was determined as 12.3.

For the variant TEMA, the enrichment ratio is 38.6. Regarding KRMA, the enrichment ratio is ≤ 0.25. In the case of KIPV, the enrichment ratio is ≤ 0.25. Next, QTVW: ≤ 0.25; FSFP: ≤ 0.25. Next, EQCQ: ≤ 0.25. Turning to AQFM, the enrichment ratio was 12.2. With AQGM, the enrichment ratio amounted to 13.3. Turning to AQQP, the enrichment ratio was ≤ 0.25.

In the case of AKFM, the enrichment ratio amounted to 0.887. On to AQCA, for which the enrichment ratio is 32.5. As for AIFM, the enrichment ratio was ≤ 0.25.

With AQCQ, the enrichment ratio amounted to 31.6. With AQCS, the enrichment ratio stood at 11.1. Regarding AQGD, the enrichment ratio was ≤ 0.25.

As for AQCI, the enrichment ratio turned out to be 8.62.

Turning to AQGR, the enrichment ratio is ≤ 0.25.

With NSDI, the enrichment ratio was ≤ 0.25. Next, SHDW: ≤ 0.25. In the case of PPSE, the enrichment ratio is ≤ 0.25. As to GEHW, the enrichment ratio is ≤ 0.25. Take SDNF: the enrichment ratio is ≤ 0.25. With WLKM, the enrichment ratio was ≤ 0.25.

Take FCKF: the enrichment ratio is ≤ 0.25. On to MLLR, for which the enrichment ratio is ≤ 0.25.

On to FQAN, for which the enrichment ratio was ≤ 0.25. With ILQV, the enrichment ratio was ≤ 0.25. In the case of ELVF, the enrichment ratio was ≤ 0.25. As to YMHL, the enrichment ratio was ≤ 0.25. In the case of ENAI, the enrichment ratio was ≤ 0.25. Next, AQCK: 29.5; AQRM: ≤ 0.25; AQWM: ≤ 0.25.
